In the library only some 28% were active in any assay of this set; here they are far more common.
CYP2C9 activ: activators of human CYP2C9; P11712; recombinant CYP2C9, luciferin-H conversion, luminescence; hits give high values; factor 1 = untreated enzyme, 0 = blocked; activation factor at 5 µM; 1.4% of 96,000 active; AID 1024;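 active means activation factor of 2 or more for CYP2C9 at a 5 µM dose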;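 further: 0 = sulfaphenazole-blocked wells and 1 = vehicle-only wells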
PLK1 PBD inh: Plk1 (human) PBD binding inhibition. AID 693. inhibition, %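 (tested at about 20 µM)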. 0.13% of 97,000 active. P53350. Plk1 PBD phosphopeptide binding, fluorescence polarization; in the data active means inhibition above about 34%, passing the limit was not always enough
Target sequence (P53350 whole entry, looked up): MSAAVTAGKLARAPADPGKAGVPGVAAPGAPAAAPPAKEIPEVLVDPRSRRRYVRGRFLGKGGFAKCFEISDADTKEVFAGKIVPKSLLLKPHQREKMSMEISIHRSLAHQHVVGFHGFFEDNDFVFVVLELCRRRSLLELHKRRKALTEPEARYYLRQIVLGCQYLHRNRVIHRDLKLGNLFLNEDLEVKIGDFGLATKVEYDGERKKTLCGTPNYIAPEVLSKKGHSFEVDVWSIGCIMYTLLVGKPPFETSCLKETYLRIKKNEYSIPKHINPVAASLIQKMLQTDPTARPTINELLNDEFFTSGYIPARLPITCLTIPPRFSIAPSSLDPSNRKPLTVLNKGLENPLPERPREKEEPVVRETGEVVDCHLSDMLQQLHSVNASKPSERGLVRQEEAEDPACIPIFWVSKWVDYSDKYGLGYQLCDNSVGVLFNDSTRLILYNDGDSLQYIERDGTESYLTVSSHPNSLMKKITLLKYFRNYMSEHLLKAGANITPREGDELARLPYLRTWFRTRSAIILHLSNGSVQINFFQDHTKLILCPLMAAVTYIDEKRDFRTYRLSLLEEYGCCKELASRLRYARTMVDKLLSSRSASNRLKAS
CYP2C19 inh: human CYP2C19 inhibition; inhibition, % at 5 µM; 21% of 96,000 active; CYP2C19 Supersomes, luciferin-H EGE luminescence, 30 min; P33261;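 active means CYP2C19 inhibition above a set limit at 5 µM in the primary screen, cut at about 50% in these data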;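 further: plate controls were negative control wells for no effect and 2.5 mM tranylcypromine positive control for full effect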
PLK1 inh: inhibitors of human PLK1 kinase; P53350; recombinant PLK1 kinase, TR-FRET peptide phosphorylation; inhibition, % at 10 µM; 0.53% of 97,000 active;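 active means inhibition of 50% or more in the single-concentration screen; inactive means inhibition below 50%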;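 further: 0% = DMSO max control and 100% = H-89 dihydrochloride min control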
CYP2C9 inhib: blocks human cytochrome P450 2C9. CYP2C9 Supersomes, luciferin-H conversion, luminescence. P11712. inhibition, % at 5 µM. 20% of 96,000 active;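 active means blocking of liver enzyme CYP2C9 beyond about 50% at 5 µM, limit read from the data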
CYP2C19 act: activators of human cytochrome P450 2C19; recombinant CYP2C19, luciferin-H EGE luminescence; hits give high values; 0 = fully inhibited enzyme, 1 = untreated enzyme; activation factor at 5 µM; 96,000 tested, under 10 active; AID 1025;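 active means activation factor of at least 2 at 5 µM in the primary screen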;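 further: 0 = wells with 2.5 mM tranylcypromine and 1 = vehicle-only wells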
The depositor's hits bear a star; · = no result given.

SMILES	CYP2C9 activ	PLK1 PBD inh	CYP2C19 inh	PLK1 inh	CYP2C9 inhib	CYP2C19 act
N#CC1=C(SCC(=O)NCc2ccccc2)NC(=O)CC1c1ccco1 (stereo not given)	0.1	9.9	67.0*	-8.5	87.6*	0.3
CC(=O)N1CCc2cc(S(=O)(=O)NCCCN3CCN(Cc4ccccc4)CC3)ccc21	0.5	16.2	52.5*	-11.4	49.5	0.5
C/C(N)=C(/C#N)C(=O)COC(=O)COc1ccc(Cl)cc1C	1	19.3	20.6	-4.3	4.5	0.8
CCOC(=O)C1(CC)CC(CSc2nc3ccccc3[nH]2)OC1=O (stereo not given)	0.2	-6.1	51.8*	-3.6	81.6*	0.5
NC(=O)c1c(NC(NC(=O)c2ccco2)(C(F)(F)F)C(F)(F)F)sc2c1CCCC2	0.8	15.2	19.7	-0.5	21.2	0.8
CCOC(=O)Nc1sc(C(=O)N(CC)CC)c(C)c1C(=O)OCC	0.3	-12.0	49.8	-10.0	68.6*	0.5
CC1(C)CCCN(C(=O)c2coc(=O)c(Br)c2)C1	0.9	11.6	11.7	-19.8	13.2	0.9
CN(C)CCNS(=O)(=O)c1ccc(Cl)cc1	·	-25.2	·	-1.3	·	·
Cc1cc(N2CCC(C(=O)Nc3ccc(F)cc3)CC2)nc(-c2ccccc2)n1	0.4	22.3	81.9*	-2.0	62.3*	0.2
CCCc1nc2oc3c(NCC4CCCO4)ncnc3c2c2c1COC(C)(C)C2 (stereo not given)	0.5	·	37.6	·	51.9*	0.6
COc1ccc(CN(Cc2cc3cc(C)ccc3[nH]c2=O)C(=O)N(C)C)cc1	0.8	·	21.9	·	23.5	0.8
CCCCNC(=O)c1sc2ncnc(N3CCc4ccccc4C3)c2c1C	0.1	-0.3	18.5	-0.3	94.1*	0.8
N#Cc1cc2c(=O)n3ccccc3nc2n(CCCn2ccnc2)c1=N	0.2	-17.2	70.7*	-1.3	77.6*	0.3
COc1ccc2cc(CN(Cc3cccnc3)S(=O)(=O)c3ccccc3)c(=O)[nH]c2c1	0.5	10.2	43.1	-13.0	49.0	0.6
CCCCN(C)C(=O)C1CCC(=O)N(c2cc(OC)c(OC)c(OC)c2)C1c1ccc(OC)cc1 (stereo not given)	·	7.2	·	-5.8	·	·
COc1ccc(S(=O)(=O)Nc2ccccc2C(=O)NCc2ccco2)cc1Br	0.5	17.6	34.0	-4.9	50.7*	0.7
Cc1ccc(S(=O)(=O)N2CCCC(C(=O)NC3=NCCS3)C2)cc1 (stereo not given)	1	-16.6	-3.2	-6.2	-1.3	1
CCOC(=O)c1cccnc1SCC(=O)N(CC)c1cccc(C)c1	0.5	-5.4	64.9*	-16.1	45.2	0.4
CC(C)=CC1C(C(=O)Nc2ccc(Br)cn2)C1(C)C (stereo not given)	0.7	9.6	22.7	-9.4	34.9	0.8
O=C1C(=O)c2c(C(=O)c3ccccc3)coc2-c2ccccc21	0.1	3.3	82.5*	-12.0	94.7*	0.2
COc1cc(-n2c3nc4ccccc4nc3c3c(=O)n(Cc4ccco4)cnc32)cc(OC)c1OC	·	-22.7	·	22.2	·	·
CCOC(=O)c1cnc(SCC(=O)Nc2ccc(N3CCOCC3)c(Cl)c2)nc1N	0.2	-16.4	11.5	-2.2	80.8*	0.9
CCOC(=O)c1c(C)sc2c1N(C(=O)CN1CCOCC1)c1cc(Cl)ccc1S2	0.9	-6.0	20.2	-24.2	14.3	0.8
COc1ccc(/C=C/C(=O)c2sc(-c3ccc(Cl)cc3)nc2C)cc1	0.6	-13.3	7.2	-20.3	44.7	0.9
CN(C)CCNC(=O)c1ccc(COc2ccc(Cl)cc2Cl)cc1	0.9	6.3	9.5	-9.2	6.1	0.9
SMILES	CYP2C9 activ	PLK1 PBD inh	CYP2C19 inh	PLK1 inh	CYP2C9 inhib	CYP2C19 act
Cc1cccc(NC(=O)CSCc2c(C)noc2C)c1C	1.1	-5.8	73.6*	-1.9	-8.8	0.3
CC1(C)NC(=O)N(CCCCOc2ccc3ccccc3c2Cl)C1=O	1.2	-4.4	95.3*	4.3	-23.5	0
COc1ccc(CCNC(=O)CSc2nnc(Cc3csc(N)n3)n2C)cc1OC	0.5	-18.9	-12.9	-11.2	51.0*	1.1
CCOC(=O)c1[nH]c(C)c(/C=N/O)c1C	1.4	-4.0	9.9	-11.4	-39.2	0.9
CC(C)N(Cc1nc(-c2ccccc2)no1)C(=O)CSc1ccccc1	0.2	4.3	91.6*	-8.7	79.2*	0.1
CCCCN(C)CCNC(=O)c1ccc2c(c1)NC(=O)C(N1CCCCC1)S2 (stereo not given)	0.9	19.4	-9.0	-13.2	5.0	1.1
O=C(c1ccccc1)c1nn(-c2ccccc2)c2nnc(Cc3ccccc3)c(=O)n12	·	27.9	·	-17.2	·	·
C=CCn1c(NC(=O)c2ccc(Br)o2)c(C(=O)OCC)sc1=S	0.1	-15.6	25.3	-0.2	88.2*	0.7
COc1cc(OC)cc(C(=O)NC(=S)NCCc2ccccc2)c1	0.5	-5.1	47.5	-14.3	51.0*	0.5
COC(C(=O)Nc1ccc(F)cc1F)c1ccccc1 (stereo not given)	1	-9.0	20.6	3.5	-1.5	0.8
Brc1ccc(-c2nnc3ccc(N4CCN(c5ccccc5)CC4)nn23)cc1	0.8	5.8	9.7	-45.4	25.0	0.9
COC(=O)CN1C(=O)C(O)(CC(=O)c2ccc(C)o2)c2ccccc21 (stereo not given)	1	10.3	-6.2	-14.7	-3.5	1.1
CCCCn1nnnc1SCC(=O)Nc1sc2c(c1C#N)CCCC2	0.7	11.4	19.6	-6.8	28.5	0.8
Clc1ccccc1OCc1nnc(-c2ccccc2Br)o1	2.1*	0.9	18.1	-5.9	-110.4	0.8
CC1CCN(S(=O)(=O)c2cccc(C(=O)Nc3nccs3)c2)CC1	0.9	-10.2	12.4	-7.6	13.7	0.9
OCCN1CCN(C(c2cccs2)c2ccc3cccnc3c2O)CC1 (stereo not given)	1	-11.6	-7.0	0.7	-0.2	1.1
Cc1onc(-c2ccccc2)c1C(=O)Nc1nc(-c2ccc(F)c(F)c2)cs1	0.3	27.6	78.8*	1.1	67.8*	0.2
COc1ccc(-c2csc(NC(=O)CC(C)C)n2)cc1	·	16.0	·	1.2	·	·
CSc1nnc(CSCc2ccc(Cl)cc2Cl)n1-c1ccccc1	0.3	15.9	58.6*	-16.6	69.5*	0.4
Cc1ccc2nc(SCC(=O)NCc3ccco3)[nH]c2c1	0.6	3.0	17.0	-8.1	40.8	0.8
CC(=O)Nc1cccc(OCC(=O)Nc2ccc(F)cc2)c1	1.3	-0.1	68.5*	-17.7	-33.0	0.3
COC(=O)c1c(C(=O)OC)c(C)n(Cc2cccnc2)c1C	0.5	25.5	27.7	-6.1	51.4*	0.7
O=c1ccc2c(o1)/C(=C/C=C(Cl)Cl)CCC2	1.1	·	-5.1	·	-6.8	1.1
CS(=O)(=O)N(Cc1ccco1)CC(O)Cn1cc(C=O)c2ccccc21 (stereo not given)	0.8	-7.3	35.3	-7.4	16.5	0.6
Cc1cc(Cl)ccc1OCC(=O)OC(C)C(=O)N(C)C (stereo not given)	0.8	6.2	69.3*	-6.8	24.1	0.3
CC(NC(=O)c1ccc(Cl)cc1)c1nnc(SCc2ccc([N+](=O)[O-])cc2)n1C (stereo not given)	1	24.1	-0.2	-8.4	3.1	1

Source: PubChem (several laboratories)
